Experimental findings from PubChem BioAssay (NCATS) are described below.

Unmarked numbers belong to inactive results. Inconclusive results are not listed. Activity calls are given as the source filed them. Unless noted, calls come from the whole dose curve; as a rule, active = well fitted curve in the direction sought with a large enough effect; inconclusive = small, poorly fitted or top-dose-only effect, or another doubt; inactive = no such curve, though single readings can be large; an effect the other way counts as inactive or inconclusive.

Test [1] addresses Lysosomal acid glucosylceramidase (Homo sapiens) (UniProt P04062). The experiment in a line: Glucocerebrosidase-p2 (AID 348; in the data active = potency below about 10 µM; note: potency is the fitted concentration of half-maximal effect). Particulars: purified GBA, blue fluorogenic substrate, 40 min. In short, it runs like this: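 Compounds titrated from 0.6 nM upwards against 0.2 nM enzyme in pH 5.9 citric acid/KH2PO4, taurocholate, tween-20; blue fluorogenic substrate 80 uM, 40 min room temperature, stopped and read Ex 365/Em 440 for AC50.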

The nature of test [2]: AP1 Signaling Pathway (AID 357; active = well fitted curve in either direction with a large enough effect, not every such curve was filed as active; note: % is set by controls: 0 for no effect and ±100 for the full control effect). Particulars: ME-180 AP-1-bla reporter, EGF-induced, beta-lactamase ratio, 5 h; at 7.69 µM (top of the series) unless noted. In short, it runs like this:
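ME-180 cells with beta-lactamase reporter under AP-1 response element, stimulated with EC50 EGF; compounds tested in titration series, 5 h at 37 °C. CCF4 substrate added 2.5 h at room temperature; 460/530 nm emission ratio gave %activity and AC50.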

Test [3] deals with Cytochrome P450 1A2 (Homo sapiens) (UniProt P05177). The experiment in a line: p450-cyp1a2 (AID 410; calls by dose curve; note: potency is the fitted concentration of half-maximal effect;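 for activity change, negative = inhibition: -100% = full effect of reference inhibitor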). The conditions noted are these: recombinant CYP1A2, luciferin-ME demethylation, luminescence; series mostly up to 11.4 µM. The method in brief:
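Inhibition was calculated relative to 57 uM furafylline (full inhibition). The reaction used human CYP1A2 at 20nM with Luciferin-ME at its Km, 100uM, driven by an NADPH-regenerating system for 60 min at room temperature.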

Test [4] can be described thus: NFAT Signaling Pathway (AID 444; active = well fitted curve in either direction with a large enough effect, not every such curve was filed as active;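 note: carbachol stimulus at about its EC50 of 1 µM final; % is set by controls: 0 for no effect and ±100 for the full control effect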). The conditions noted are these: Jurkat NFAT-bla M1, carbachol, beta-lactamase ratio, 5 h; at 7.69 µM (top of the series) unless noted. In short, it runs like this: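 Jurkat cells with NFAT-driven β-lactamase reporter and co-expressed M1 receptor, stimulated with carbachol (final 1 uM, ~EC50), compound titration, 5 h at 37 °C. CCF4 loaded 1 h at RT; 460/530 nm ratio gave %activity and AC50.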

A short description of test [5]: Stat Signaling Pathway (AID 446; active = well fitted curve in either direction with a large enough effect, not every such curve was filed as active;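 note: ME-180 cervical cancer cells given 40 pM IL-6 alongside compound; SIE-controlled beta-lactamase reporter measured as 460/530 nm FRET emission ratio; % is set by controls: 0 for no effect and ±100 for the full control effect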). Particulars: ME-180 SIE beta-lactamase reporter, IL-6 stimulated, 5 h; at 7.69 µM (top of the series) unless noted. The method in brief:
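Screening format detects activators and inhibitors alike: ME-180 SIE-bla cells stimulated at 40 pM IL-6 for 5 hrs with compound, then dual-emission beta-lactamase read at 405 nm excitation.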

Test [6] has as its target Glucocorticoid receptor (Homo sapiens) (UniProt P04150). The experiment in a line: GR-GFP Redistribution (AID 450;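 active = compounds whose dose series gives a full or clear partial fitted curve of increased nuclear translocation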; note: potency is the fitted concentration of half-maximal effect). Particulars: U2OS GR-GFP nuclear translocation, laser cytometry, 2 h.
Test [7] addresses Mitogen-activated protein kinase 10 (Mus musculus) (UniProt Q61831). The experiment in a line: JNK3 AlphaScreen Assay (AID 530; active = well fitted curve in either direction with a large enough effect, not every such curve was filed as active;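 note: kinase came from lysate of stimulated human HepG2 cells; signal reports phosphorylation of biotinylated GST-cJun 1-79 at Ser73 with 10 µM ATP; % is set by controls: 0 for no effect and ±100 for the full control effect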). The conditions noted are these: JNK3 lysate, c-Jun phosphorylation; series mostly up to 11.4 µM. The method in brief:
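qHTS format: compounds tested as titrations against IL-1beta/TNF-alpha-activated HepG2 lysate JNK3 with biotin-GST-cJun substrate and 10 uM ATP at room temperature. Loss of anti-phospho-cJun AlphaScreen signal indicates inhibition.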
On the technique in general: Alpha assays give light when donor and acceptor beads are brought close together.

In test [8] the target is Cytochrome P450 2C9 (Homo sapiens) (UniProt P11712). The experiment in a line: qHTS Assay for Inhibitors and Substrates of Cytochrome P450 2C9 (AID 883). Note: nearly all actives have a fitted effect of over 60% in size. Note: potency is the fitted concentration of half-maximal effect. Particulars: recombinant CYP2C9, luciferin-H luminescence, 60 min; series mostly up to 11.4 µM. In short, it runs like this: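 Human CYP2C9 (10nM) with Luciferin-H at 100uM (its KM) in 25mM KPO4; compound preincubated 10 min at 37C, then NADPH regeneration for 60 min at 37C. Luciferin read by luminescence after detection reagent; normalized to 57uM sulphaphenazole as full inhibition.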
A general note: In qHTS, concentration-response curves come from the screen itself.

The target of test [9] is Cytochrome P450 3A4 (Homo sapiens) (UniProt P08684). In words: qHTS Assay for Inhibitors and Substrates of Cytochrome P450 3A4 (AID 884). Note: nearly all actives have a fitted effect of over 50% in size. Note: potency is the fitted concentration of half-maximal effect. Particulars: recombinant CYP3A4, Luciferin-PPXE luminescence; series mostly up to 57.1 µM. In short, it runs like this: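 20 nM human CYP3A4 with 25 uM Luciferin-PPXE (at KM) in 200 mM KPO4, preincubated 10 min with compound; NADPH regeneration started a 60 min RT reaction. Luciferin detected by luminescence, normalized to 57 uM ketoconazole as full inhibition.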

Test [10] is described as follows: S16 Schwann cell PMP22 intronic element beta-lactamase assay (AID 624044; calls by dose curve;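 note: 0% = DMSO and -100% = potassium clavulanate positive control; nearly all actives have a fitted effect of over 15% in size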). The conditions noted are these: S16 rat Schwann cells, PMP22 element beta-lactamase FRET, 24 h; series mostly up to 38.3 µM. The method in brief:
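Rat S16 Schwann cells with beta-Lac driven by a PMP22 intronic element, compound-treated 24 h at 37 °C. LiveBLAzer FRET B/G read: 460 nm normalized to potassium clavulanate vs DMSO; 535 nm FRET as viability; concentration-effect curves classified.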

A short description of test [11]: qHTS profiling for inhibitors of Plasmodium falciparum proliferation (AID 504749).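 Note: 0% = DMSO vehicle and full inhibition = artemisinin control; nearly all actives have a fitted effect of over 60% in size.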 Particulars: P. falciparum in erythrocytes, SYBR Green DNA, 72 h; at 28.7 µM (top of the series); parasite line A. The method in brief: (§1)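 Readout was DNA-dye fluorescence from lysed cultures, ex 485/em 535 nm. Parasitized red cells had grown 72 h with compound; data scaled between 0.29 uM artemisinin and DMSO wells and corrected using vehicle-only plates.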

Another test deals with 3D7. The test is described as above. The conditions noted are these: P. falciparum in erythrocytes, SYBR Green DNA, 72 h; series mostly up to 28.7 µM. In short, it runs like this: as §1
In the next test the test system is AS120. Described as above. The conditions noted are these: P. falciparum in erythrocytes, SYBR Green DNA, 72 h; series mostly up to 28.7 µM. The method in brief:
as §1

Test [12] deals with Cytochrome P450 2C19 (Homo sapiens) (UniProt P33261). In words: qHTS Assay for Inhibitors and Substrates of Cytochrome P450 2C19 (AID 899). Note: nearly all actives have a fitted effect of over 60% in size. Note: potency is the fitted concentration of half-maximal effect. The conditions noted are these: recombinant CYP2C19, luciferin-H EGE luminescence; series mostly up to 11.4 µM. The method in brief: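 5 nM human CYP2C19 with 10uM Luciferin-H EGE (at KM) in 50mM KPO4, compound preincubated 10 min at 37C, then NADPH regeneration for 60 min at 37C. Luciferin read by luminescence after detection reagent; normalized to 57uM ketoconazole as full inhibition.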

Test [13] deals with Luciferin 4-monooxygenase (Photinus pyralis) (UniProt P08659). The experiment in a line: Biochemical firefly luciferase enzyme assay for NPC (AID 624030).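 Note: purified P. pyralis luciferase at 10 nM with luciferin and ATP substrate; 0% = DMSO and -100% = full luciferase inhibition by PTC124 control; nearly all actives have a fitted effect of over 70% in size.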 The conditions noted are these: purified P. pyralis luciferase, luminescence, 5 min; series mostly up to 58.6 µM. The method in brief:
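Purified P. pyralis luciferase at 10 nM in 50 mM Tris Acetate (final), luminescence read within 5 minutes of enzyme addition to compounds. Activity normalised to PTC124 versus DMSO; concentration-response curves classed by r2, magnitude and activity.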

The target of test [14] is Glucocorticoid receptor (Homo sapiens) (UniProt P04150). In words: GR-EFC Redistribution (AID 451; calls by dose curve; note: potency is the fitted concentration of half-maximal effect). Particulars: CHO-K1 GR-EFC translocation, beta-gal luminescence, 2 h. In short, it runs like this: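 CHO-K1 cells expressing nuclear EA and GR-ED fragments of b-gal; compounds titrated up to 46 uM final, 2 h at 37 C. GR nuclear translocation read as complemented b-gal luminescence after 1 h RT detection.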

Test [15] addresses 3',5'-cyclic-AMP phosphodiesterase 4B (Homo sapiens) (UniProt Q07343). In words: qHTS Assay for Inhibitors of PDE-IV (AID 607; active = well fitted activation curve with a large enough effect in the main read-out, with a control signal flat, not every such curve was filed as active; note: % of control where 0% means no effect). The conditions noted are these: HEK293 ACTOne CNG channel cells, membrane potential fluorescence; series mostly up to 22.9 µM. In short, it runs like this:
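The readout is membrane depolarisation from a cAMP-sensing CNG channel, detected with a potential dye at ex 535/em 590. Cells were HEK293-derived (endogenous PDE-IV) at 1000 cells/well, titrated up to 22.9 uM final.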

Test [16] addresses Cytochrome P450 3A4 (Homo sapiens) (UniProt P08684). The experiment in a line: qHTS Assay for Activators of Cytochrome P450 3A4 (AID 885). Note: nearly all actives have a fitted effect of over 65% in size. The conditions noted are these: recombinant CYP3A4, Luciferin-PPXE luminescence, 60 min; series mostly up to 11.4 µM. The method in brief:
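Steps: enzyme/substrate mix dispensed; compound added, 10 min RT; NADPH regeneration solution added, 60 min RT; luciferin detection buffer stops reaction; 20 min later luminescence measured.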

Chain of 3',5'-cyclic-AMP phosphodiesterase 4B (Homo sapiens) (Q07343 whole entry, looked up): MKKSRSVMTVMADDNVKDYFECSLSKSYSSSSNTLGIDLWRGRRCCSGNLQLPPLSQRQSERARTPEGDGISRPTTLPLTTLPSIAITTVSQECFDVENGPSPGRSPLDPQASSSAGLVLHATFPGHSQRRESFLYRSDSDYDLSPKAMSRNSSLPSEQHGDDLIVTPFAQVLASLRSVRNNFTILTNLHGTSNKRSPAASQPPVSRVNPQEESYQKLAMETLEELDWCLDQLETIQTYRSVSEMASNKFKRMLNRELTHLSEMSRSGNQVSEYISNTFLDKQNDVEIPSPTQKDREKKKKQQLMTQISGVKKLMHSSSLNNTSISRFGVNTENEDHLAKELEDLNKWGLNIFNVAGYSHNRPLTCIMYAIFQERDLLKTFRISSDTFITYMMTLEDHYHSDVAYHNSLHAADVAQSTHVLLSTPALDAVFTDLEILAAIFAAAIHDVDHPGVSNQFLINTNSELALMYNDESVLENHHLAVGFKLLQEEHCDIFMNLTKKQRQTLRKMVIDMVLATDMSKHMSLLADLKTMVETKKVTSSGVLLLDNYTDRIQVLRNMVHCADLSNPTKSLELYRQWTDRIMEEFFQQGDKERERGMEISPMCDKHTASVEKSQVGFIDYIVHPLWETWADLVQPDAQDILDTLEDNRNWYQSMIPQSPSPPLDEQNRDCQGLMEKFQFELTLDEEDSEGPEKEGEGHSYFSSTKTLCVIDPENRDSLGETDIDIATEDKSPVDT
Chain of Cytochrome P450 3A4 (Homo sapiens) (P08684 whole entry, looked up): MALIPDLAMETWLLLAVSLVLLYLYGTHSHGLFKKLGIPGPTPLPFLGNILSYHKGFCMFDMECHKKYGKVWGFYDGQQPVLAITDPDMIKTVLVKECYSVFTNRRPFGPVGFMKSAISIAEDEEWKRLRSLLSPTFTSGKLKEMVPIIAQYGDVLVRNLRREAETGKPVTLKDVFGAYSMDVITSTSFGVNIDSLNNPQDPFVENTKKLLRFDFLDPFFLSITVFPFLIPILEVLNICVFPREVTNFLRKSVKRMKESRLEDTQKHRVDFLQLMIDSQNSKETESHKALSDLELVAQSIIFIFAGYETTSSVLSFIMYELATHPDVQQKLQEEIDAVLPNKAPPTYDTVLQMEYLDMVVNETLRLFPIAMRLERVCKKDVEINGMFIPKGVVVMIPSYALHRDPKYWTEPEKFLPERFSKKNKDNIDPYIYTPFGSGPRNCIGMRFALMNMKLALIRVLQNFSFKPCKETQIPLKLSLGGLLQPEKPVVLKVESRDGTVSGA
Chain of Lysosomal acid glucosylceramidase (Homo sapiens) (P04062 whole entry, looked up): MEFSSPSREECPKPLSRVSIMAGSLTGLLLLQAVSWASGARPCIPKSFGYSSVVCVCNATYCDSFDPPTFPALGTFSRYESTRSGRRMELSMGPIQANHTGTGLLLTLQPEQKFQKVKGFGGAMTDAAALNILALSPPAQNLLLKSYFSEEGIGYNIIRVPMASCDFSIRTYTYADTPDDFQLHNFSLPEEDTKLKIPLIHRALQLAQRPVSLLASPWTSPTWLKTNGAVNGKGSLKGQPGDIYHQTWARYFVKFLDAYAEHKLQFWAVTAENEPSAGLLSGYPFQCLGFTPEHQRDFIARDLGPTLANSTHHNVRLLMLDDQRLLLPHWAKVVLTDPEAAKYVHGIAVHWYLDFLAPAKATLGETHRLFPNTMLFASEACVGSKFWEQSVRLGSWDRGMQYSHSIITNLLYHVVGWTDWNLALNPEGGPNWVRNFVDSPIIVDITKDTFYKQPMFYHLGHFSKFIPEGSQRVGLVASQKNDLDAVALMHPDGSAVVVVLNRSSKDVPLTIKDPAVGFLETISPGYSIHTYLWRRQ
Chain of Cytochrome P450 2C19 (Homo sapiens) (P33261 whole entry, looked up): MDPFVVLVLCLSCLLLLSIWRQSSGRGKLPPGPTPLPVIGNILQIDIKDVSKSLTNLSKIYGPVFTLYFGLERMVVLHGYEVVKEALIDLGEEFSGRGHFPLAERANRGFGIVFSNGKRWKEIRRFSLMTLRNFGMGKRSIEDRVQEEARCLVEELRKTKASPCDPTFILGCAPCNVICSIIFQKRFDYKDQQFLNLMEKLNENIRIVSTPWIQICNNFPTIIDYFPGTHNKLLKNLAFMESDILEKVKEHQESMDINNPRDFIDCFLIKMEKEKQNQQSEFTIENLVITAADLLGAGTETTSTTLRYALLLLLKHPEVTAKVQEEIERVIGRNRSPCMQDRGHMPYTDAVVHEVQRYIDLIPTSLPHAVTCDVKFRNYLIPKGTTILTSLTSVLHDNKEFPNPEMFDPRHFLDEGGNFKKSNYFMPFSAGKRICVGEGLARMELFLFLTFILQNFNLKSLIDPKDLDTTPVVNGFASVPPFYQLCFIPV
Chain of Glucocorticoid receptor (Homo sapiens) (P04150 whole entry, looked up, the tested form may be a part): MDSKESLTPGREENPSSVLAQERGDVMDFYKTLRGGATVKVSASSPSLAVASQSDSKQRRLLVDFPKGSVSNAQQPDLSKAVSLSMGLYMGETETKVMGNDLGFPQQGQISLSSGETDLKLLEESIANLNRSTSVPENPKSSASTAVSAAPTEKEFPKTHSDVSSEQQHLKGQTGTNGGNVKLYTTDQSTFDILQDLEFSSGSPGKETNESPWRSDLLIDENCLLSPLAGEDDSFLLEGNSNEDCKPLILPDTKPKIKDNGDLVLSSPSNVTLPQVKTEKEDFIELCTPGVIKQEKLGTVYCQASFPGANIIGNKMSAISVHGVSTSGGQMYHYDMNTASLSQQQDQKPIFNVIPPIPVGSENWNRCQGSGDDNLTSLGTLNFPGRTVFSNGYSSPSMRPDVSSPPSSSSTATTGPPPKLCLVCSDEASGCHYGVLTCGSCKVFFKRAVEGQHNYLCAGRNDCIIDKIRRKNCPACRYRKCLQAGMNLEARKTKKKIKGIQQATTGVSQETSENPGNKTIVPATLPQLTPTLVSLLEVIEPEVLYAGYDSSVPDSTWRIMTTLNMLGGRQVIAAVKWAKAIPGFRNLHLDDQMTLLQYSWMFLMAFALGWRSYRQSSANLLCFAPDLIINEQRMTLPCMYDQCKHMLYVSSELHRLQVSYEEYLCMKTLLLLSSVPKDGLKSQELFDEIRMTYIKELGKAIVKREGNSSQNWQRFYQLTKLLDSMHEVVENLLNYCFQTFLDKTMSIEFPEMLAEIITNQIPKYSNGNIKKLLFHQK
Chain of Cytochrome P450 1A2 (Homo sapiens) (P05177 whole entry, looked up): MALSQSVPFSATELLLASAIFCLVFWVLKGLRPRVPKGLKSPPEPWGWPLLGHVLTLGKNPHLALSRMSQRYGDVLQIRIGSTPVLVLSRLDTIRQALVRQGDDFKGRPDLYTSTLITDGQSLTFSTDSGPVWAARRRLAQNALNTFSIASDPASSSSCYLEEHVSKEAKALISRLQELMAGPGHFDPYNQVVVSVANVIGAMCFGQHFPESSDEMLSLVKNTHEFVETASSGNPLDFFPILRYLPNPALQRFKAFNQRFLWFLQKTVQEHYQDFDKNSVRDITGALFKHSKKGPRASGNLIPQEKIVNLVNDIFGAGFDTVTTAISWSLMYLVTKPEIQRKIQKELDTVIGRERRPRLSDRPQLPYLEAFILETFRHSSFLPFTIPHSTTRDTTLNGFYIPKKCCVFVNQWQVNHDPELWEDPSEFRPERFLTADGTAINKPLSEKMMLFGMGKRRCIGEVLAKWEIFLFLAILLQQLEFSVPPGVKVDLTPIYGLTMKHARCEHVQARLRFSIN
Chain of Cytochrome P450 2C9 (Homo sapiens) (P11712 whole entry, looked up): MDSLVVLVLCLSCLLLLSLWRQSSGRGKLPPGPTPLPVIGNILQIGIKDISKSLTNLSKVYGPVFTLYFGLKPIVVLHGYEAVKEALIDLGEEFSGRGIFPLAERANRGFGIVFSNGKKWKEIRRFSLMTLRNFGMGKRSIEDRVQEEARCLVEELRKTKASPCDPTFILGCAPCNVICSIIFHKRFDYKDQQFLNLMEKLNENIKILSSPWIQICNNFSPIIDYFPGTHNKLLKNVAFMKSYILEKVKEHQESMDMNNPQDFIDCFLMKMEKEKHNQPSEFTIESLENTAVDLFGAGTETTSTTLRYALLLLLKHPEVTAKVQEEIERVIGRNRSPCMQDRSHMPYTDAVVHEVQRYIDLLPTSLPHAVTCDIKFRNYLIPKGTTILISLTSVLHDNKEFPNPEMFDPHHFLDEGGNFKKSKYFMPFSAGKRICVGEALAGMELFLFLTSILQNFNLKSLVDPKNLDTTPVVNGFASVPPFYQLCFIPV
Chain of Luciferin 4-monooxygenase (Photinus pyralis) (P08659 whole entry, looked up): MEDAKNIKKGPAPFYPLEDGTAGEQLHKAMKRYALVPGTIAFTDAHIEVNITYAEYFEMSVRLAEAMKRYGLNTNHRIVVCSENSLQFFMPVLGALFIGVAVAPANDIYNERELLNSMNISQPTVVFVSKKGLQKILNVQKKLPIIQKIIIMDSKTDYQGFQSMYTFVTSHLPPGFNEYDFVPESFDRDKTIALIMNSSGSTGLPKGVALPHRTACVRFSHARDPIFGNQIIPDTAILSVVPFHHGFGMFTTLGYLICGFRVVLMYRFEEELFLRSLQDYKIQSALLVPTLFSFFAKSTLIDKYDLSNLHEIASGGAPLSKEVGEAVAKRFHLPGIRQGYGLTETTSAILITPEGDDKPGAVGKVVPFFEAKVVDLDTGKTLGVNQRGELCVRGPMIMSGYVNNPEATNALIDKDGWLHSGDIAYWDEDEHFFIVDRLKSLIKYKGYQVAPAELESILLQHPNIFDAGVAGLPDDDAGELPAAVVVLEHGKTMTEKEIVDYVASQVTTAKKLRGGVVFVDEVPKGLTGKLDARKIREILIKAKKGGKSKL

As to `N[C@@H](Cc1ccnnc1)C(=O)O`, the results for the Potency in test [1] and in test [6] were greater than 11.4 µM and greater than 46 µM, respectively. For the same molecule, the activity change, negative = inhibition in test [2] was -10.1%; in test [3], -10.6% [at 2.29 µM]; in test [4], 13.5%. In test [5], the activity, negative = inhibition is -4.41%. Moreover, the Potency entry in test [7] was “inactive”.
On to `O=C1C(=O)c2ccccc2C(O)=C1C(CCc1ccccc1)C1=C(O)c2ccccc2C(=O)C1=O`, for which the Potency in test [8] is 3.16 µM (active).
On the same count and under the same terms, next, `O=C(N/N=C\c1ccc2c(c1)CCC2)c1ccccc1O`: “inactive”.
`N[C@@H](Cc1ccccc1)C(=O)O`: the Potency result (in test [9]; in the test with 3D7; in the test with AS120) was “inactive” each time. Also, the molecule was classed as inactive in test [10]. In [11], the activity, negative = inhibition is 4.49%.
Turning to `Clc1ccc(CN2CCCN(Cc3ccc(Cl)cc3)C2c2cc3ccccc3c3ccccc23)cc1`, the Potency in [12] was 0.794 µM (active).
As to `C[C@@]12CCC(=O)C=C1CC[C@H]1[C@@H]2[C@@H](O)C[C@]2(C)[C@@H]1CC[C@@]2(O)C(=O)CO`, the Potency result in test [12] was “inactive”.
Turning to `O=C(O)[C@@H](O)[C@@H](O)[C@H](O)[C@H](O)CO`, the outcome in [13] and in test [10] was inactive.
For `C[C@]12CC[C@H]3c4ccc(O)cc4CC[C@@H]3[C@H]1CC[C@@H]2OP(=O)(O)O`, the molecule was called inactive in [13]. In addition, in test [11], the activity, negative = inhibition was 12.7%. In addition, the Potency entry in the test with 3D7 and in the test on AS120 was “inactive” in each case.
Take `C[N+](C)(C)c1ncnc2c1ncn2[C@@H]1CCCCO1`: the Potency in test [1] was greater than 11.4 µM; in test [6], greater than 46 µM; in test [14], greater than 9.22 µM. Also, the activity change, negative = inhibition in test [2] is 10.7%; in [3], 2.3% [at 2.29 µM]; in test [4], 5.08%. Besides, the Potency entry in test [7], in test [15] and in [12] was “inactive” throughout.
For `NCCSc1nc2ccccc2s1`, the Potency in [1] is greater than 11.4 µM; in [3], 0.316 µM (active); in [6], greater than 46 µM; in [14], greater than 9.22 µM; in test [8], 1.58 µM (active); in [9], 3.16 µM (active). In test [12], the Potency was 1.58 µM (active). Moreover, the figures for the activity change, negative = inhibition in test [2] and in [4] were 1.91% and 7.28%, respectively. Besides, the Potency entry in [7], in test [15] and in [16] was “inactive” in each case.
Turning to `O=C(O)[C@@H](O)[C@@H](O)[C@@H](O)[C@@H](O)c1nc2ccccc2s1`, the Potency in [1] is greater than 11.4 µM; in test [3] it was 3.98 µM (active); in test [6] it was greater than 46 µM; in [14], greater than 9.22 µM; in test [12] it was 3.16 µM (active). Further, the activity change, negative = inhibition was 11.6% in test [2] and -1.53% in [4]. Further, the Potency entry in test [7] and in [15] was “inactive” each time.
